# Results published in PubChem BioAssay (NCATS).
# Results filed as inconclusive are left out. Where a call stands in place of a potency, no number is given. Calls of active or inactive are those of the source. Unless noted, calls follow the shape of the dose curve; as a rule, active = well fitted curve in the direction sought with a large enough effect; inconclusive = small, poorly fitted or top-dose-only effect, or another doubt; inactive = no such curve, though single readings can be large; an effect the other way counts as inactive or inconclusive.
# Assays:
# [1] = molecular target: Cytochrome P450 3A4 (Homo sapiens) (UniProt P08684); test: qHTS Assay for Inhibitors and Substrates of Cytochrome P450 3A4 (AID 884); also: nearly all actives have a fitted effect of over 50% in size; also: potency is read from the fitted curve at half-maximal effect
# Procedure, shortened: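 20 nM human CYP3A4 with 25 uM Luciferin-PPXE (at KM) in 200 mM KPO4, preincubated 10 min with compound; NADPH regeneration started a 60 min RT reaction. Luciferin detected by luminescence, normalized to 57 uM ketoconazole as full inhibition.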
# [2] = molecular target: Cytochrome P450 3A4 (Homo sapiens) (UniProt P08684); test: qHTS Assay for Activators of Cytochrome P450 3A4 (AID 885); also: nearly all actives have a fitted effect of over 65% in size
# Procedure, shortened: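 Human CYP3A4 (20 nM) with Luciferin-PPXE at 25 uM (its KM) in 200 mM KPO4; 10 min compound preincubation, then NADPH regeneration and 60 min reaction at RT. Luciferin read by luminescence; normalized to 57 uM ketoconazole full inhibition.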
# [3] = Confirmation and Secondary Assay for Modulators of Hemoglobin Beta Chain Splicing at IVS2 654 locus (AID 910);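 also: HeLa cells stably carrying EGFP split by mutant beta-globin IVS2-654 intron; per-well total GFP intensity by laser scanning cytometry after 2-day treatment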;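 also: potency is read from the fitted curve at half-maximal effect; potency of activators that raise GFP signal by restoring correct splicing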
# Procedure, shortened: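 Readout: per-well total peak green fluorescence (488 nm ex, 500–520 nm em) from objects 5–250 µm, reflecting correct splicing of an EGFP-654 reporter. Compounds were applied for 2 days at 37 °C to overnight-plated HeLa EGFP-654 cells; controls were DMSO and 500 nM IVS2-654 PNA.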
# [4] = Confirmation and Secondary Assay for Modulators of Hemoglobin Beta Chain Splicing at IVS2 705 locus (AID 930);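 also: HeLa cells stably expressing the EGFP-705 splicing reporter; GFP fluorescence per well restored by corrected splicing of the IVS2-705 intron in EGFP; series mostly up to about 46 µM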
# Procedure, shortened: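 Secondary splice-site specificity test uses HeLa expressing CMV-driven EGFP interrupted by IVS2-705; cells were treated 2 days at 37C with 500 nM antisense PNA as positive control.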
# [5] = molecular target: Peroxisome proliferator-activated receptor delta (Homo sapiens) (UniProt Q03181); test: qHTS assay for small molecule agonists of peroxisome proliferator-activated receptor delta signaling (AID 588534; calls by dose curve)
# Procedure, shortened: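 Cells carrying a PPAR-delta beta-lactamase reporter were treated with compounds for 18 h at 37 °C in agonist mode. CCF4 fluorescence was read after 2 h; EC50 and efficacy from Hill fits.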
# [6] = S16 Schwann cell PMP22 intronic element firefly luciferase assay (AID 624032); also: series mostly up to about 58 µM; nearly all actives have a fitted effect of over 30% in size
# Procedure, shortened: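 Luciferase reporter of PMP22 intronic-element expression in stably transfected S16 rat Schwann cells, read by ONE-Glo luminescence after 24 h compound exposure at 37 C. Activity scaled between DMSO (0%) and positive-control PTC124; concentration-effect curves quality-classified.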
# [7] = molecular target: Vitamin D3 receptor (Homo sapiens) (UniProt P11473); test: qHTS assay for small molecule antagonists of vitamin D receptor signaling (AID 588541; calls by dose curve;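 also: receptor activated by calcitriol during compound treatment; series mostly up to about 77 µM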)
# Procedure, shortened: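 Antagonist-mode beta-lactamase reporter assay: HEK293T VDR-UAS-bla cells were exposed to titrated compound alongside 1-alpha,25-dihydroxyvitamin D3 at 3 nM final for 16 h. Values were normalized to the 50 nM agonist control and DMSO basal, with IC50 and efficacy from Hill equation fits.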
# [8] = molecular target: Vitamin D3 receptor (Homo sapiens) (UniProt P11473); test: qHTS assay for small molecule agonists of vitamin D receptor signaling (AID 588543; calls by dose curve)
# Procedure, shortened: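 β-lactamase reporter, VDR-UAS-bla HEK293T, agonist mode. Cells plated 5 h at 37 °C, compound titration 16 h at 37 °C, CCF4 dye 2 h RT, ratio 460/530 nm. Hill fit → EC50, efficacy vs 50 nM 1α,25-(OH)2D3.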
# [9] = molecular target: Thyroid hormone receptor beta (Homo sapiens) (UniProt P10828); test: qHTS assay for small molecule agonists of thyroid hormone receptor beta signaling (AID 588545; calls by dose curve)
# Procedure, shortened: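 Beta-lactamase reporter activity under TR response element control is measured in HEK 293 cells after 18 hrs compound exposure. Signal is ratiometric CCF4 fluorescence, 460/530 nm.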
# [10] = molecular target: Peroxisome proliferator-activated receptor alpha (Homo sapiens) (UniProt Q07869); test: qHTS assay for small molecule agonists of the peroxisome proliferator-activated receptor alpha (PPARalpha) signaling pathway (AID 651778); details: PathHunter PPARalpha complementation, chemiluminescence, 6 h; max response: stronger effect = higher value
# Procedure, shortened: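 Chemiluminescence from complemented enzyme reported PPARalpha activation in cells after 6 hr of compound treatment at 37 C. The detection reagent was incubated for 60 min at room temperature, and compounds were scored as agonists.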
# [11] = qHTS assay for small molecule agonists of the antioxidant response element (ARE) signaling pathway measured by Nrf2-dependant transcriptional activity - cell viability counter screen (AID 720653; active = well fitted curve in the direction sought with a large enough effect in the repeat runs; an effect the other way counts as inactive or inconclusive; also: potency is read from the fitted curve at half-maximal effect); details: ARE-bla HepG2 viability, CellTiter-Glo ATP luminescence, 16 h; max response: stronger effect = lower value
# Procedure, shortened: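 Cytotoxicity counter screen: intracellular ATP quantified by CellTiter-Glo luminescence in the same ARE-bla HepG2 plates, after 16 h compound exposure and a 2 h beta-lactamase substrate step.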
# [12] = qHTS assay for cell viability of HEK293 cells (AID 743288); details: ATP luminescence (CellTiter-Glo), 18 h; max response: stronger effect = lower value; also: nearly all actives have a fitted effect of over 50% in size; also: potency is read from the fitted curve at half-maximal effect
# Procedure, shortened: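 Environmental chemicals tested in qHTS format against parental HEK293 cells; 18 h treatment, 37 C; read-out ATP luminescence (CellTiter-Glo), 30 min RT development.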
# [13] = qHTS assay for small molecule antagonists of retinoid X receptor alpha signaling (AID 588546; active = well fitted inhibition curve with a large enough effect in the signal ratio, with a control signal flat, not every such curve was filed as active; the % refers to the signal ratio; also: potency is read from the fitted curve at half-maximal effect;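 as to max response: cells stimulated with 9-cis-retinoic acid as agonist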); details: HEK293T RXRa-UAS-bla, beta-lactamase ratio, antagonist mode; measured here: W530 green channel, cytotoxicity proxy
# Procedure, shortened: (§1)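 Beta-lactamase reporter inhibition, read as CCF4 fluorescence ratio (ex 405, em 460/530 nm) after 2 h at RT. HEK293T UAS-bla cells, 2500/well, were stimulated with 9-cis-RA at 500 or 100 nM final alongside test compound for 18 h at 37 C.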
# [14] = molecular target: Retinoic acid receptor RXR-alpha (Homo sapiens) (UniProt P19793); test: as above; details: HEK293T RXRa-UAS-bla, beta-lactamase ratio, antagonist mode
# Procedure, shortened: as §1
# Vitamin D3 receptor (Homo sapiens), sequence (P11473 whole entry, looked up): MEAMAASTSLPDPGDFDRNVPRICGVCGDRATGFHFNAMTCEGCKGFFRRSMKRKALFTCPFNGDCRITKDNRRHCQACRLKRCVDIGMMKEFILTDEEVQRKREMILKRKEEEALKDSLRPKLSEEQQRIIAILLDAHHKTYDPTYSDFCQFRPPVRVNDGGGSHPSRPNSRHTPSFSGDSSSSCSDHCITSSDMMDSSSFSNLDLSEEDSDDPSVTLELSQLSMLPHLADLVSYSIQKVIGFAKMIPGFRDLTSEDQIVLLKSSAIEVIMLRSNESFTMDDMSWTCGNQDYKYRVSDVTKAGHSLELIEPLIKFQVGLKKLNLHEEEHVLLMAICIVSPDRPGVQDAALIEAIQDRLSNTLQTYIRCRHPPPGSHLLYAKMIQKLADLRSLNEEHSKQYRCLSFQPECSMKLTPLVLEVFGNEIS
# Thyroid hormone receptor beta (Homo sapiens), sequence (P10828 whole entry, looked up): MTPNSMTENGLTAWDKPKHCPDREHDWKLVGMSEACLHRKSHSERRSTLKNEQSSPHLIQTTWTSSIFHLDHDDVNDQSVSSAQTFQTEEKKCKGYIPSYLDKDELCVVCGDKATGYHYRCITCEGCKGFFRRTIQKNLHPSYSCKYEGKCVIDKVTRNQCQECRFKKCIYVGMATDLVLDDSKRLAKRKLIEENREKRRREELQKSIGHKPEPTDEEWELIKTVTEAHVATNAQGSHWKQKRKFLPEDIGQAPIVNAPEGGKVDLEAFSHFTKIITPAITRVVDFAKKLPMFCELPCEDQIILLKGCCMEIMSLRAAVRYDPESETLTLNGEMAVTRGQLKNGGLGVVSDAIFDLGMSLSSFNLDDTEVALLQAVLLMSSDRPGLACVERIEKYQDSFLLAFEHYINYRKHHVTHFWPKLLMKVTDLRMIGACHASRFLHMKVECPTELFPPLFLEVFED
# Peroxisome proliferator-activated receptor delta (Homo sapiens), sequence (Q03181 whole entry, looked up): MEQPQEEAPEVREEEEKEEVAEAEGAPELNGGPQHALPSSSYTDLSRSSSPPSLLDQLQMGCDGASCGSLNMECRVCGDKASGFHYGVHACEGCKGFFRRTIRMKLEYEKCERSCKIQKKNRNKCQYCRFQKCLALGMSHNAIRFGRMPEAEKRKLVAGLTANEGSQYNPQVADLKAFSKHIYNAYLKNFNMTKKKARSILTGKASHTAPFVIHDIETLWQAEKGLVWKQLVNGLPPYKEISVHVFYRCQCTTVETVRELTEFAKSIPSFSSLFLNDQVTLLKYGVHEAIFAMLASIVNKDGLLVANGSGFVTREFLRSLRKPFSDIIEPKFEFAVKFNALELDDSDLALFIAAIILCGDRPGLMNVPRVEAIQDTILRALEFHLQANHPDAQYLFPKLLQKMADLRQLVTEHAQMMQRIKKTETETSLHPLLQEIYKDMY
# Peroxisome proliferator-activated receptor alpha (Homo sapiens), sequence (Q07869 whole entry, looked up): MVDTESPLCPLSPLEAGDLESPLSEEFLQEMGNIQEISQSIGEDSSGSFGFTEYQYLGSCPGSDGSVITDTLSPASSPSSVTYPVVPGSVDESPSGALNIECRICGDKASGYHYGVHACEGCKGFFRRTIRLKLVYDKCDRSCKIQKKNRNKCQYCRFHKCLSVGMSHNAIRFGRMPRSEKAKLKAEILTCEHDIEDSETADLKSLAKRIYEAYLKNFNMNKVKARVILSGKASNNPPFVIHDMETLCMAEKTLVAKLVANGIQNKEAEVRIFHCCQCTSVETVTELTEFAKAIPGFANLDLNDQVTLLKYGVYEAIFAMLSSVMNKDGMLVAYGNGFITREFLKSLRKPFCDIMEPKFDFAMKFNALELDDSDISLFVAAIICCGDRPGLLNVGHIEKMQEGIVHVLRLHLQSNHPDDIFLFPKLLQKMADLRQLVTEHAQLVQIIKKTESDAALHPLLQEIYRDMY
# Cytochrome P450 3A4 (Homo sapiens), sequence (P08684 whole entry, looked up): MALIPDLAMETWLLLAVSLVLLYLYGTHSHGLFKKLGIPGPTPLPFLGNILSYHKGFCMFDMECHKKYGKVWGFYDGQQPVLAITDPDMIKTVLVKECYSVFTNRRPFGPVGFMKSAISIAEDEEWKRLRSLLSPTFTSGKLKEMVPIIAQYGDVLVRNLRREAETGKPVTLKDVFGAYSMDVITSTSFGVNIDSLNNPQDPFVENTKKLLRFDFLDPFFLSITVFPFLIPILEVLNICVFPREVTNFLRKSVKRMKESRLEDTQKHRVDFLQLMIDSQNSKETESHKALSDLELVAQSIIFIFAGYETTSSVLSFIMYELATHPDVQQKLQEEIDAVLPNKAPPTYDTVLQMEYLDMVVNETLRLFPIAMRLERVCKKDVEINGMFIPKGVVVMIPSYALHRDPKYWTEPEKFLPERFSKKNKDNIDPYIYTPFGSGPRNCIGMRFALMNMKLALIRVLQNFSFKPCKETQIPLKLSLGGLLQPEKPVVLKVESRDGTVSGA
# Retinoic acid receptor RXR-alpha (Homo sapiens), sequence (P19793 whole entry, looked up): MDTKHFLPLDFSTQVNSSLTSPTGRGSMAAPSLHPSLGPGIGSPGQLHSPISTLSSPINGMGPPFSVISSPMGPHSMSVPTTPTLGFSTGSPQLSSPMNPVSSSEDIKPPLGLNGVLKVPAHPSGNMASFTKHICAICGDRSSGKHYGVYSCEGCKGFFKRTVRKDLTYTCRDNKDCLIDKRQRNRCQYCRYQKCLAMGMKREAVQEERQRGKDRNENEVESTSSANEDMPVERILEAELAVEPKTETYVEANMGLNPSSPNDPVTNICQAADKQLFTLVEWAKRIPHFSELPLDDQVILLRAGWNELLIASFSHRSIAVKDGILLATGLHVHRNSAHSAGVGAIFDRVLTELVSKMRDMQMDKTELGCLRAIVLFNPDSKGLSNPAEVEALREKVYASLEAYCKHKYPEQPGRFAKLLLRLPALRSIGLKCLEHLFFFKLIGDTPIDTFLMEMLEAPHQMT
compound,measurement,setting,value
CC1(C)C(C(Cl)Cl)C2(Cl)C(Cl)C(Cl)C1(Cl)C2(Cl)Cl (centres undefined),Potency,[1],7.94 µM (active)
same,Potency,[2],inactive
same,Potency,[3],inactive
COc1ccc(C(=O)O)cc1OC,Potency,[1],inactive
same,Potency,[3],inactive
same,outcome,[4],inactive
CC1(C)S[C@H]2[C@@H](N)C(=O)N2[C@H]1C(=O)O,Potency,[1],inactive
CN1[C@H]2CC(OC(=O)[C@H](CO)c3ccccc3)C[C@H]1[C@H]1O[C@H]12 (some centres undefined),outcome,[5],inactive
NCC(N)C(=O)c1ccccc1 (centres undefined),Potency,[1],inactive
same,Potency,[3],inactive
same,outcome,[4],inactive
COC(=O)/C(C)=C\CC12OC(C)(C)C3CC(C=C4C(=O)c5c(OC)c6c(c(CC=C(C)C)c5OC431)OC(C)(CCC=C(C)C)C=C6)C2=O (centres undefined),Potency,[1],3.16 µM (active)
same,Potency,[3],inactive
Cc1cccc2c3c(ccc12)C1=C(C(=O)C3=O)C(C)CO1 (centres undefined),Potency,[2],inactive
CC1CC(Cl)CCC1C(=O)OC(C)(C)C (centres undefined),Potency,[1],inactive
same,Potency,[3],inactive
same,outcome,[4],inactive
CCC1C(=O)OC[C@H]1Cc1cncn1C (some centres undefined),Potency,[1],20 µM (active)
same,Potency,[2],inactive
same,Potency,[3],inactive
COc1cc2c(cc1OC)-c1c(OC)c(OC)c(C=O)c3c1[C@H](C2)N(C)CC3,Potency,[2],inactive
CC[C@]1(O)CC(O[C@@H]2CC(N(C)C)C(O)C(C)O2)c2c(cc3c(c2O)C(=O)c2c(O)cccc2C3=O)C1C(=O)OC (some centres undefined),Potency,[2],inactive
same,Potency,[3],15.8 µM (active)
C/C=C1/C[C@@H](C)[C@](O)(CO)C(=O)OCC2=CCN3CC[C@@H](OC1=O)C23 (some centres undefined),Potency,[1],inactive
CNC1=CN(O)C(c2ccccc2)=c2cc(Cl)ccc2=N1,Potency,[6],inactive
CC(CO)NC(=O)C1C=C2c3cccc4[nH]cc(c34)C[C@H]2N(C)C1 (some centres undefined),Potency,[1],inactive
same,Potency,[3],inactive
C=CCN1CC[C@]23c4c5ccc(O)c4OC2C(=O)CC[C@]3(O)C1C5 (some centres undefined),Potency,[3],inactive
O=C1CC[C@]2(O)C3Cc4ccc(O)c5c4C2(CCN3CC2CC2)C1O5 (some centres undefined),Potency,[1],inactive
same,Potency,[3],inactive
same,outcome,[4],inactive
OCC1OC(n2cnc3cc(Cl)c(Cl)cc32)C(O)C1O (centres undefined),Potency,[1],inactive
same,Potency,[3],inactive
same,outcome,[4],inactive
CN(C)C1C(=O)C(C(N)=O)=C(O)[C@@]2(O)C(=O)C3=C(O)c4c(O)cccc4[C@@](C)(O)C3CC12 (some centres undefined),Potency,[1],inactive
same,Potency,[3],inactive
CSc1nc(NC(C)C)nc(NC(C)C)n1,Potency,[1],inactive
same,Potency,[3],inactive
same,Potency,[7],inactive
same,outcome,[8],inactive
same,Potency,[9],inactive
same,max response,[10],8.44% (inactive)
same,max response,[11],9.37% (inactive)
same,max response,[12],2.18% (inactive)
CC(=O)OC1C2CCC3C1(CC(O)[C@@]1(O)[C@@H](CC(O)C1(C)C)[C@]3(C)O)C[C@@]2(C)O (some centres undefined),Potency,[1],inactive
same,Potency,[3],inactive
CC(=O)OC1CCC2(C)C3=C(CCC2C1(C)C)[C@@]1(C)CCC(C(C)CCC=C(C)C)[C@@]1(C)CC3 (some centres undefined),Potency,[1],inactive
O=C1C=C2C(=CCOC2O)O1 (centres undefined),Potency,[1],inactive
same,Potency,[3],inactive
same,outcome,[5],inactive
same,max response,[10],0.776% (inactive)
same,Potency,[12],8.91 µM (active)
CC(=O)OCC1=C(C(=O)O)N2C(=O)C(NC(=O)CCCC(N)C(=O)O)C2SC1 (centres undefined),Potency,[1],inactive
same,Potency,[3],inactive
CN(CCC(N)CC(=O)NC1C=CC(n2ccc(N)nc2=O)OC1C(=O)O)C(=N)N (centres undefined),Potency,[1],0.199 µM (active)
same,Potency,[2],inactive
same,Potency,[3],inactive
same,outcome,[4],inactive
COc1ccc(CC2NC[C@H](O)[C@H]2OC(C)=O)cc1 (some centres undefined),Potency,[1],inactive
same,Potency,[3],inactive
N#Cc1c(Cl)c(Cl)c(Cl)c(C#N)c1Cl,Potency,[1],3.16 µM (active)
same,Potency,[2],inactive
same,Potency,[3],inactive
same,Potency,[9],inactive
same,max response,[13],-33.7%
same,Potency,[14],7.08 µM (active)
same,max response,[10],-3.28% (inactive)
same,Potency,[11],70.8 µM (active)
same,Potency,[12],15.8 µM (active)
CC(C)N(C(=O)CCl)c1ccccc1,Potency,[1],inactive
same,Potency,[3],inactive
same,outcome,[8],inactive
same,Potency,[9],inactive
same,max response,[10],-1.12% (inactive)
same,Potency,[11],39.8 µM (active)
CCC1C2CC3C4N(C)c5ccccc5[C@]45CC(C2C5O)N3C1O (some centres undefined),Potency,[1],inactive
same,Potency,[3],inactive
COc1ccc(C2Oc3c(I)c(OC)cc(OC)c3CC2O)cc1OC (centres undefined),Potency,[1],3.16 µM (active)
same,Potency,[2],inactive
same,Potency,[3],inactive
CCCC/C(C)=C/[C@@H](NP(=O)(c1ccccc1)c1ccccc1)c1ccccc1,Potency,[1],2.51 µM (active)
same,Potency,[2],inactive
CCCC/C=C/[C@@H](NP(=O)(c1ccccc1)c1ccccc1)c1ccccc1OC,Potency,[1],6.31 µM (active)
same,Potency,[2],inactive
